Source: PubChem BioAssay (Tox21)
Several values for one entry are separate records, joined by “and”; a condition that tells them apart may be missing. Identical values can stand only once. Inconclusive results are not listed. Entries that show only a call come without a potency. Activity calls are given as the source filed them. The call rests on the fitted dose curve.

assay: qHTS assay for small molecule disruptors of the mitochondrial membrane potential - cell viability (AID 720634); conditions: HepG2 viability, ATP luminescence (CellTiter-Glo), 1 h; series mostly up to 83.2 µM; further: nearly all actives have a fitted effect of over 20% in size
From the text: U.S. Tox21 Program National Center for Advancing Translational Sciences [NCATS] NIH Chemical Genomics Center [NCGC] U.S. Environmental Protection Agency [EPA] National Institutes of Environmental Health Sciences [NIEHS] National Toxicology Program [NTP] U.S. Food and Drug Administration [FDA] Tox21 Assay Overview: Mitochondrial membrane potential (MMP), one of the parameters for mitochondrial function, is generated by mitochondrial electron transport chain that creates an electrochemical gradient by a series of redox reactions. This gradient drives the synthesis of ATP, a crucial molecule for various cellular processes. Measuring MMP in living cells is commonly used to assess the effect of chemicals on mitochondrial function; decreases in MMP can be detected using lipophilic cationic fluorescent dyes. […] The dye accumulates in the mitochondria of healthy cells as aggregates, with red fluorescence. The mitochondrial potential decreases and the dye could not accumulate in the mitochondria and remains in the cytoplasm in monomers, with green fluorescence. In addition to the mitochondrial potential assay, these cells were also used to test the cytotoxicity by determining the cell viability in the culture based on the quantitation of ATP present. The cytotoxicity was measured in the same assay well of MMP assay.
Tox21 Assay Protocol Summary: 2,000 HepG2 cells in 5 uL/well were dispensed into black, clear-bottom 1536-well plates using a Multidrop Combi (Thermo Scientific) dispenser. The assay plates were incubated for an overnight at 37 C to allow cells to attach to the wells, followed by the transfer of 23 nL compound or DMSO vehicle by a pin tool (Kalypsys). The plates were incubated for 1 hr at 37 C and 5% CO2, followed by the addition of 5 uL of 2X m-MPI dye into each well using Flying Reagent Dispenser (Aurora Discovery) and then CellTiter-Glo reagent was added at 4 uL/well and incubated 30 min at room temperature. Then luminescence intensity was quantified on a ViewLux CCD-based plate reader.
Potency means the concentration at half of the fitted maximal effect.

| Structure (SMILES) | Potency |
| --- | --- |
| N#CC(c1ccccc1)c1ccccc1 | inactive |
| S=c1[nH]c2ccccc2[nH]1 | inactive |
| CCOS(=O)(=O)OCC | inactive |
| CCOP(=S)(OCC)OP(=S)(OCC)OCC | inactive |
| CN(C)c1nc(=O)n(C2CCCCC2)c(=O)n1C | inactive |
| Cc1ccc(N=CN(C)C=Nc2ccc(C)cc2C)c(C)c1 | inactive |
| C[N+](C)(C)CC(=O)[O-] | inactive |
| CCNc1nc(Cl)nc(NC(C)(C)C#N)n1 | inactive |
| O=C1Nc2ccc(Cl)cc2C(c2ccccc2)=NC1O (stereo not given) | inactive |
| N#Cc1c(Cl)c(Cl)c(Cl)c(C#N)c1Cl | 19 µM (active) and 21.7 µM (active) |
| CCCCOCCOC(C)=O | inactive |
| CCCCOC(=O)COC(=O)c1ccccc1C(=O)OCCCC | inactive |
| CNC(=O)CSP(=S)(OC)OC | inactive |
| CCOP(=S)(OCC)SCn1c(=O)oc2cc(Cl)ccc21 | 54.5 µM (active) |
| CNC(=O)Oc1cccc2c1OC(C)(C)C2 | inactive |
| Nc1ncn[nH]1 | inactive |
| N#Cc1nn(-c2c(Cl)cc(C(F)(F)F)cc2Cl)c(N)c1S(=O)C(F)(F)F (stereo not given) | 10.6 µM (active) and 1.54 µM (active) |
| CSc1nc(NC(C)C)nc(NC(C)C)n1 | inactive |
| CCC/C=N/O | inactive |
| CCOP(=S)(OCC)SCSC(C)(C)C | inactive |

| Structure (SMILES) | Potency |
| --- | --- |
| ClCc1ccccn1 | inactive |
| CCC1(c2ccc(N)cc2)CCC(=O)NC1=O (stereo not given) | inactive |
| Clc1ccc(C(Cl)(Cl)Cl)cc1 | inactive |
| CCC[CH2][Sn]([Cl])([CH2]CCC)[CH2]CCC | 1.73 µM (active) and 4.86 µM (active) |
| CC1CC(=O)O1 (stereo not given) | inactive |
| ClC(Cl)=C(Cl)C(Cl)=C(Cl)Cl | inactive |
| CN(C)c1ccccc1 | inactive |
| Clc1cccc(C(Cl)(Cl)Cl)n1 | inactive |
| CCOP(=O)(OCC)OCC | inactive |
| ClCC(Cl)CCl | inactive |
| O=NN(c1ccccc1)c1ccccc1 | inactive |
| CCCCOCC1CO1 (stereo not given) | inactive |
| Nc1ccc([N+](=O)[O-])cc1N | inactive |
| CCC(=O)Nc1ccc(Cl)c(Cl)c1 | 54.5 µM (active) |
| CC(C)CON=O | inactive |
| ClC(Cl)(Cl)Br | inactive |
| CC(C)Nc1nc(Cl)nc(NC(C)C)n1 | inactive |
| Oc1ccc(Cl)cc1Cc1ccccc1 | 13.3 µM (active) and 21.7 µM (active) and 15.4 µM (active) |
| COP(=O)(NC(C)=O)SC (stereo not given) | inactive |
| ClC(Cl)(Cl)c1ccccc1 | inactive |
